fixLJ activator – activators of Burkholderia fixLJ two-component system, primary screen, B. multivorans, GFP reporter | 29,000 tested, 0.3% active | AID 1918990, 2023 | z-score (no concentration beside the values) | B. multivorans fixK-promoter GFP reporter, 18 h; stronger effect = higher value;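 active = replicate mean overnight rise in green fluorescent reporter signal, 3 or more SD over negative controls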
Numbers stand for hits. This excerpt belongs to a sample that is enriched for hits.

`COC(=O)Cc1c(C)c2ccc3c(c2oc1=O)CN(Cc1ccc(C)cc1)CO3` gave fixLJ activator inactive.
`COCCNC(=O)CCCn1c(=O)c2cc(OC)c(OC)cc2n(CC(=O)Nc2ccc(F)cc2)c1=O` gave fixLJ activator inactive.
Cc1ccc(S(=O)(=O)N(CCc2ccccc2)CC(=O)Nc2ccc(Br)cc2)cc1 was read as fixLJ activator 3.1.
For CCN(CC1CCOCC1)C(=O)C1CC(=O)Nc2ccc(OC)cc21 (centres undefined) the results were fixLJ activator inactive.
`COc1ccccc1CNC(=O)CCc1c(C)c2ccc(OC)c(C)c2oc1=O` gave fixLJ activator inactive.
`COc1ccccc1-c1nc(S(=O)(=O)c2ccc(Cl)cc2)c(N2CCCCCC2)o1` gave fixLJ activator inactive.
N#C/C(=C\c1ccc(-c2ccc(F)cc2F)o1)c1nc2ccccc2[nH]1 was read as fixLJ activator 14.
`O=C(NCc1nc(Cc2ccccc2)no1)C1(c2ccc(F)cc2)CC1` gave fixLJ activator inactive.
Screening CC(C)C(NC(=O)c1ccc2nc(-c3ccccc3)cn2c1)C(N)=O (centres undefined) returned fixLJ activator inactive.
CC1CCN(C(=O)Cn2ncc3c4ccccc4n(Cc4ccc(Cl)cc4)c3c2=O)CC1 was read as fixLJ activator 7.3.
For CCc1ccc2occ(CC(=O)Nc3nnc(SC)s3)c2c1 the results were fixLJ activator inactive.
For O=C(Nc1onc2c1CCCC2)c1ccc(Cl)cc1 the results were fixLJ activator inactive.
Screening Cc1nc(CCC(=O)N2CCCCC2CCn2ccnc2C)n[nH]1 (centres undefined) returned fixLJ activator inactive.
COc1ccc(S(=O)(=O)N2CCN(c3cccc(C)c3C)CC2)c2ccccc12 was read as fixLJ activator inactive.
Screening COc1ccc(F)c(F)c1-c1c(-c2ccccc2)ncn1Cc1ncn[nH]1 returned fixLJ activator inactive.
`N#C/C(=C\c1ccc(-c2ccccc2C(=O)O)o1)c1nc2ccccc2[nH]1` gave fixLJ activator inactive.
Screening CC(C)Sc1nnc(NC(=O)c2cccc3nccnc23)s1 returned fixLJ activator inactive.
`CC(C)c1ccc(C2Sc3ccccc3NC3=C2C(=O)c2ccccc23)cc1` (centres undefined) gave fixLJ activator inactive.
O=c1oc2c3c(ccc2c2ccccc12)OCN(Cc1cccc(Cl)c1)C3 was read as fixLJ activator inactive.
Screening O=C(Nc1cccc(-c2cscn2)c1)NC1CCC(O)CC1 (centres undefined) returned fixLJ activator inactive.
Screening O=C(Cc1cc(F)c(F)c(F)c1)NCc1cc(C2CC2)on1 returned fixLJ activator inactive.
CCOC(=O)C1CCN(C(=O)Cn2ncc3c4ccccc4n(Cc4ccccc4)c3c2=O)CC1 was read as fixLJ activator inactive.
Screening CC[C@H](NC(C)C)[C@H](O)c1ccc(O)c2[nH]c(=O)ccc12 returned fixLJ activator inactive.
`Cc1nc(=O)[nH]c(C)c1CCC(=O)NCc1csc(-c2cnccn2)n1` gave fixLJ activator inactive.
For CCc1ccccc1C(=O)N1CCCN(Cc2nnc(C)o2)CC1 the results were fixLJ activator inactive.
Screening CN(CCC(=O)Nc1ccc(C(N)=O)cc1)Cc1nc2ccccc2n1C returned fixLJ activator inactive.
For O=C(O)c1ccc(NC(=O)c2cn(-c3ccccc3)nc2-c2ccc(Br)cc2)cc1 the results were fixLJ activator inactive.
`CCCOc1ccc(CCNC(=O)c2ccn3nnnc3c2)cc1OC` gave fixLJ activator inactive.
Cc1cccc(C2=Nc3ccccc3N=C(c3cc(Cl)ccc3O)C2)c1 was read as fixLJ activator inactive.
For COc1ccc(C2=C(Nc3ccc(Br)c(C)c3)c3ccccc3C2=O)cc1 the results were fixLJ activator 3.1.
`CCc1nnsc1C(=O)N1CCCC2(CCC(=O)N(CCOC)C2)C1` (centres undefined) gave fixLJ activator inactive.
Screening O=C(Cn1ncc2c3ccccc3n(Cc3ccc(F)cc3)c2c1=O)NC1CCCCCC1 returned fixLJ activator inactive.
Screening COc1ccc(OC)c(Nc2nc3ccccc3nc2-n2nc(C)cc2C)c1 returned fixLJ activator inactive.
Screening CCOc1ccc(NC(=O)N2CCOCC(CN(C)C)C2)c(F)c1 (centres undefined) returned fixLJ activator inactive.
Screening CC(=O)NCC1CCN(c2nc3c(s2)c(C)nn3C)CC1 returned fixLJ activator inactive.
For CCC(C)n1c(=N)c(S(=O)(=O)c2ccc(C)cc2)cc2c(=O)n3cc(C)ccc3nc21 (centres undefined) the results were fixLJ activator 5.7.
For COc1ccc(NCc2nc3ccccc3n2CCOc2ccccc2C)cc1 the results were fixLJ activator inactive.
CC(C)c1ccc(/C=C(\C#N)c2nc(-c3ccc(O)cc3)cs2)cc1 was read as fixLJ activator 8.4.
Screening Cc1nn(CCC(=O)NC2CCN(Cc3cscn3)CC2O)c(C)c1C (centres undefined) returned fixLJ activator inactive.
Screening C[C@H](N)[C@H](O)c1cccc(O)c1 returned fixLJ activator inactive.
For CCCCN(CC)CCCNC(=O)Cn1ncc2c3ccccc3n(Cc3ccccc3F)c2c1=O the results were fixLJ activator inactive.
For COc1ccccc1-c1cc(CNC(=O)CCCC(=O)O)on1 the results were fixLJ activator inactive.
Screening COc1ccc(C2=NC(c3ccccc3)=Nc3ccc(C)cc3N2)cc1 returned fixLJ activator inactive.
For COCCC(=O)N1CCOc2c(O)cc(-c3cccc(Cl)c3)cc2C1 the results were fixLJ activator inactive.
Screening O=S(=O)(c1ccccc1)c1nc(-c2ccccc2Cl)oc1N1CCCCCC1 returned fixLJ activator 3.2.
Screening Cc1cc(C(=O)NCCCc2csc(N)n2)c2c(C)nn(C)c2n1 returned fixLJ activator inactive.
For CCCN1CCN(C(=O)Cn2ncc3c4ccccc4n(Cc4cccc(Cl)c4)c3c2=O)CC1 the results were fixLJ activator 14.
For Cc1ccc(NC(=O)Cc2coc3ccc(C(C)C)cc23)cc1Cl the results were fixLJ activator inactive.
For CC(=O)c1c(C)nn(CCC(=O)Nc2ccc(Oc3nn[nH]n3)cc2)c1C the results were fixLJ activator inactive.
For Cc1nc(SCc2cccc(Cl)c2)nc2c1CCCC2 the results were fixLJ activator 3.
For CCNC(=O)CCN1CCC2(CC1)CC(c1ccccc1)C(=O)N(CC)C2 (centres undefined) the results were fixLJ activator inactive.
`CCc1ccc(OCC(=O)Nc2c(C(=O)c3ccccc3)oc3ccccc23)cc1` gave fixLJ activator inactive.
`COc1cc(-c2ccc3[nH]c(CO)c(C)c3c2)cc(OC)c1OC` gave fixLJ activator inactive.
O=C(Cn1ncc2c3ccccc3n(Cc3cccc(Cl)c3)c2c1=O)NCCC1=CCCCC1 was read as fixLJ activator 13.
For O=C(c1cnccn1)N1CCC(c2nccn2Cc2cscn2)CC1 the results were fixLJ activator inactive.
`COCCNS(=O)(=O)c1cc(C(=O)O)cc(-c2cccc(CN)c2)c1` gave fixLJ activator inactive.
